Screening results from PubChem BioAssay.
TSG101-PTAP inh: qHTS Assay for Iinhibitors of HIV-1 Budding by Blocking the Interaction of PTAP/TSG101; Fluorescence polarization, FITC-PTAP peptide / Tsg101 binding; Potency, µM (top dose mostly 115 µM), without a hit: at the top dose activity change, negative = inhibition, actives largely listed as inhibitors; 340,000 tested, under 10 active; Tumor susceptibility gene 101 protein (Homo sapiens), Q99816; AID 493005, 2010; active = well fitted inhibition curve with a large enough effect in the main read-out, with a control signal flat, not every such curve was filed as active; inconclusive = small, poorly fitted or top-dose-only effect, or effect the other way, or a change in a side signal; inactive = no such curve, though single readings can be large or run the other way; note: % of control where 0% means no effect
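FP read-out: FITC-PTAP peptide, 50 nM final, binding Tsg101 binding domain, 10 uM final; 20 min, r.t.; 10 mM HEPES pH 7.5, 0.15 M NaCl, 0.01% Tween 20, 3 mM EDTA, 0.1 mM TCEP.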
TDP1 inh: qHTS Assay for Inhibitors of Tyrosyl-DNA Phosphodiesterase (TDP1). recombinant TDP1, AlphaScreen DNA substrate cleavage. Potency, µM (series often up to 130 µM), without a hit: top-dose activity change, negative = inhibition, actives largely listed as inhibitors. 350,000 tested, 0.28% active; note: % is set by controls: 0 for no effect and ±100 for the full control effect; nearly all actives have a fitted effect of over 40% in size
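Recombinant human Tdp1 (E. coli-expressed, 1 nM final) preincubated with compounds 15 min at room temperature, then 5'-biotin/3'-phosphotyrosine-FITC DNA substrate (15 nM final) added for 5 min. AlphaScreen beads (10 ug/ml final) added 10 min; cleavage lowers signal.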
Rango dissoc inh: qHTS Assay for Inhibitors of RanGTP induced Rango (Ran-regulated importin-beta cargo) - Importin beta complex dissociation. Snurportin-1 (Homo sapiens) + GTP-binding nuclear protein Ran (Homo sapiens) + Importin …. Biochemical FRET Rango-importin beta, RanGTP-induced dissociation. Potency, µM (doses to about 46.1 µM), for the others: top-dose activity change, negative = inhibition. 340,000 tested, 0.071% active. AID 540253, 2011; calls by dose curve; note: % of control where 0% means no effect; nearly all actives have a fitted effect of over 45% in size
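Rango (0.1 uM)–importin beta (0.25 uM) complex; RanGTP-RCC1 trigger; 45 min RT; CFP/YFP FRET read.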
ClpP mod: qHTS Assay for Activators of ClpP | 340,000 tested, 1.9% active | Potency, µM (highest dose often 57.5 µM), for the others: top-dose activity change, negative = active | ATP-dependent Clp protease proteolytic subunit (Bacillus subtilis (strain 168)), P80244 | purified B. subtilis ClpP, FRET peptide cleavage, 20 min; active = well fitted falling curve with a large enough effect; inconclusive = small, poorly fitted or top-dose-only effect; inactive = no such curve, though single readings can be large or run the other way; note: the source files actives as falling curves though it sought activators and does not explain the sign; nearly all actives have a fitted effect of over 65% in size
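Buffer: 100 mM Tris/HCl pH8, 100 mM KCl, 0.05% low protease BSA, 2.5% glycerol, 0.01% Tween-20. ClpP 10 microg/mL final; 20 min RT; delta FRET normalized to ADEP and DMSO controls.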
Rango-impB inh: qHTS Assay for Inhibitors of Rango (Ran-regulated importin-beta cargo) - Importin beta complex formation | Potency, µM (top dose mostly 92.2 µM), without a hit: at the top dose inhibition of complex formation | Importin subunit beta-1 (Homo sapiens), Q14974 | Rango CFP/YFP FRET sensor + importin beta, 45 min | 340,000 tested, 0.031% active; calls by dose curve;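 note: 0% = DMSO wells and 100% = buffer wells lacking importin beta; nearly all actives have a fitted effect of over 15% in size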
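FRET biosensor Rango (snurportin 1 IBB between N-terminal EYFP and C-terminal Cerulean), 50 nM in PBS/1 mM DTT/0.02% Tween-20/0.1% BSA, preincubated 5 min RT with compound; 0.125 microM importin beta added, 45 min RT, CFP/YFP FRET ratio read.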
ALOX12 inh: Primary qHTS assay for inhibitors of human arachidonate 12S-lipoxygenase (ALOX12): Round 2; 580,000 tested, 1.1% active; AID 1671190, 2021; Polyunsaturated fatty acid lipoxygenase ALOX12 (Homo sapiens), P18054; purified 12hLO, xylenol orange hydroperoxide absorbance; Potency, µM (series often up to 108 µM), inactives show at the top dose activity change, negative = inhibition, actives largely listed as inhibitors; note: % is set by controls: 0 for no effect and ±100 for the full control effect
Target sequence (P18054 whole entry, looked up): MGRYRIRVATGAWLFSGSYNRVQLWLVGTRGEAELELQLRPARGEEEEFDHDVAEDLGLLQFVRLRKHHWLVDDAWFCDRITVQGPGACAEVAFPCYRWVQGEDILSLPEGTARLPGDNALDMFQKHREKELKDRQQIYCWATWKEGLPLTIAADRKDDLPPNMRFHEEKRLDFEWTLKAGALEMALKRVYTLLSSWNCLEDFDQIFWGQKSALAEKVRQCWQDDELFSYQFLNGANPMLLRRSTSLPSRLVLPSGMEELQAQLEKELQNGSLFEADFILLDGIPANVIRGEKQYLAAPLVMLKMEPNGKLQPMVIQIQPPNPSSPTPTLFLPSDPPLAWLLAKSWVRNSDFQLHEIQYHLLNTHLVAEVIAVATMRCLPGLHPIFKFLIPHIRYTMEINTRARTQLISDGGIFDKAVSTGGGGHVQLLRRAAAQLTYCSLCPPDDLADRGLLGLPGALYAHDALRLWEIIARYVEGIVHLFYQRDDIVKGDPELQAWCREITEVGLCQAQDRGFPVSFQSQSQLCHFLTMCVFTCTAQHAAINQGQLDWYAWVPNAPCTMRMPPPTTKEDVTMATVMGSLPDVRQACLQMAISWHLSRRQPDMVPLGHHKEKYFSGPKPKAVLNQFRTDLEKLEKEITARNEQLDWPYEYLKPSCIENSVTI
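Hydroperoxide product was detected by ferrous iron/xylenol orange as the 573 to 405 nm absorbance ratio. Arachidonic acid at 40 uM (final) was turned over for 30 min at room temperature by 150 nM human 12hLO, pH 7.0 Hepes buffer, after 15 min compound preincubation.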
* marks the source's active call; other numbers are inactive results; ? = inconclusive; / = no result given; [ ] = remark or other dose. Only some compounds are listed: those with a hit (about 2.4% of all), similar ones and a draw of the others. Unless noted, calls come from the whole dose curve; as a rule, active = well fitted curve in the direction sought with a large enough effect; inconclusive = small, poorly fitted or top-dose-only effect, or another doubt; inactive = no such curve, though single readings can be large; an effect the other way counts as inactive or inconclusive. Potency is the fitted concentration of half-maximal effect.

SMILES	TSG101-PTAP inh	TDP1 inh	Rango dissoc inh	ClpP mod	Rango-impB inh	ALOX12 inh
CCOC(=O)COc1c(OC)cc(Cl)cc1C1Nc2ccccc2C(=O)N1c1cccc(C)c1 (stereo unspecified)	-2%	2%	1%	28µM*	5%	1%
COc1ccc(N2CCN(C(=O)c3ccccc3NS(=O)(=O)c3ccccc3)CC2)cc1	-2%	7%	-2%	28µM*	-1%	?
CCn1c(SCC(N)=O)nc2cc(S(=O)(=O)N3CCOCC3)ccc21	1%	5%	-8%	/	0%	3%
CCCC[C@@H]1CNC(=O)C(=O)N1CC1CCCCC1	/	/	/	-2%	/	0%
Cc1ccc(C(CNC(=O)c2oc3ccc(F)cc3c2C)N2CCC(C)CC2)o1 (stereo unspecified)	/	/	/	/	/	-12%
CC(C)CNc1ncnc2c1sc1nc(N3CCOCC3)c3c(c12)CC(C)(C)OC3	1%	2%	21%	6.3µM*	7%	0%
c1csc(CN2Cc3[nH]cnc3C[C@H]2c2nc(-c3ccc4ccccc4c3)no2)c1	/	/	/	/	/	52%[176 µM]
Cc1ccc(NC(=O)N2CCCCCCN(C)C(=O)CC2)cc1C	/	/	/	/	/	20%
Cc1nn(-c2nc3c(c(=O)[nH]c(=O)n3C)n2CCCc2ccccc2)c(C)c1C	/	/	/	/	/	-57%
Cc1ccc(/C=C/C(=O)Nc2ccc(Oc3ccccc3)cc2)o1	0%	0%	6%	-1%	-1%	16µM*
Cc1ccc2[nH]c3c(c2c1)CN(C(=O)CN1CCN(C(=O)c2ccco2)CC1)CC3	/	8%	/	/	/	?
Nc1c(C(=O)NCc2ccco2)c2nc3ccccc3nc2n1CCc1ccccc1F	-10%	-1%	?	28µM*	?	?
Cc1cccc(Nc2nc(-c3ccc(O)cc3O)cs2)n1	-1%	12%	3%	/	0%	25µM*
COc1cccc([C@H]2[C@@H](C(=O)O)c3ccccc3C(=O)N2Cc2ccc(F)cc2)c1	/	/	/	/	/	-5%
O=C(COc1ccccc1)N1c2ccccc2Sc2ccccc21	-3%	2%	1%	16µM*	-1%	-1%
COc1cc2[nH]c3c(=O)n(CCN4CCCCC4)cnc3c2cc1OC	-5%	-2%	6%	14µM*	-1%	?
COc1cc(C(C)=O)ccc1OCCOc1ccc(F)cc1	/	/	/	/	/	8%
CCn1c(SCC(=O)c2c[nH]c3ccccc23)nc2cc(S(=O)(=O)N3CCOCC3)ccc21	0%	7%	-21%	28µM*	?	2%
O=C(CSc1nc(-c2ccc(F)cc2)nc2c1Cc1ccccc1O2)Nc1ccc(C(=O)O)cc1	-4%	5µM*	-2%	3%	-4%	?
COCCCNc1nc2c(c(=O)[nH]c(=O)n2C)n1CCO	/	/	/	/	/	-1%
Cc1cc(C)c2c(N)c(C(=O)Nc3nccs3)sc2n1	0%	?	?	35µM*	?	0%
Cc1ccc(N=c2ssnc2Cl)cc1	0%	7%	-4%	0%	-1%	1.6µM*
Clc1cccc(N/N=C(\Cc2nc3ccccc3[nH]2)c2ccccc2)c1	-4%	5%	-13%	-4%	0%	13µM*
